Hits are enriched below; roughly 1.6% of the tested compounds scored in any of these assays.
PPC-1+TRAIL kill: compounds killing PPC-1 cancer cells with TRAIL present (potentiator screen, no TRAIL-free arm) | PPC-1 cells + TRAIL, ATPLite viability luminescence | cell killing (% activity), % at 4 µM or 5 µM | 220,000 compounds, 0.41% hits | AID 1443;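 active means cell killing above 50% in the first pass at 4 µM, then a duplicate retest at 5 µM averaging 50% or more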
STAT1 blocker: STAT1 signaling inhibition | NIH 3T3 STAT1-luciferase reporter, IFN-gamma, luminescence | inhibition, % at 5.5 µM | 200,000 compounds, 0.35% hits | AID 920;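 active means inhibition above a set limit, the mean inhibition across all tested compounds plus 3 SD, cut at about 34% in these data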
STAT3 blocker: reduces IL-6 driven STAT3 reporter signal; U3A cells, IL-6 STAT3-luciferase reporter, luminescence; host cell line lacks STAT1; inhibition, % at 5.5 µM; 190,000 compounds, 0.89% hits; AID 862;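 active means inhibition above the mean inhibition across all screened compounds plus 3 SD, cut at about 44% in these data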
TRAIL sens C8: caspase-8 TRAIL sensitization; 360,000 compounds, 1% hits; inhibition (viability loss, TRAIL sensitization), % at 10 µM; NB7+C8 cells + TRAIL, ATPlite viability luminescence;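 active means compounds causing at least 50% loss of cell viability in the single-dose screen, relative to plate controls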
Platelet DG rel: platelet dense granule release activity. human platelet-rich plasma, SFLLRN dense granule ATP release, luminescence. inhibition, %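 (compounds screened at 7.5 µM in platelet-rich plasma)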. 300,000 compounds, 0.22% hits. AID 1663;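 active means mean replicate score, as percent of positive control, at or above 50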
Hits are given with their value; . = inactive; ? = inconclusive; / = no result given.

SMILES | PPC-1+TRAIL kill | STAT1 blocker | STAT3 blocker | TRAIL sens C8 | Platelet DG rel
CC(C)Cc1nc2oc3c(Cl)ncnc3c2c2c1CCC2 | . | . | . | 85 | .
CCCCCCN1C[C@H](O)[C@@H](n2cc(C3CC3)nn2)C[C@@H]1c1ccccc1 | / | / | / | . | /
CCNC(=S)NNC(=O)c1cc(-c2cccc(OC)c2)nc2ccccc12 | 51 | . | . | . | .
O=C(O)c1ccc(N/N=C/c2ccc(-c3ccccc3)cc2)cc1 | . | . | . | . | .
CC1(C(=O)Nc2cccc(Oc3ccccc3)c2)CCN1Cc1cccc2c1OCO2 (centres undefined) | / | / | / | . | /
Cc1ccc(-c2nn3c(C)nnc3c3ccccc23)cc1S(=O)(=O)NCc1ccccc1 | . | . | . | 52 | .
CCCc1ccc(-c2cc(C(=O)NCCc3ccc(S(N)(=O)=O)cc3)c3ccccc3n2)cc1 | . | . | . | 58 | .
O=C(Nc1nc(=O)c2ccccc2s1)c1ccc(F)cc1 | . | . | . | 54.8 | .
CN1CCN(C(=O)C[C@@H]2CC[C@@H]3[C@H](COC[C@@H](O)CN3Cc3cccc(Cl)c3)O2)CC1 | / | / | / | . | /
COc1ccc(C(=O)/C=C/c2ccc(O)cc2)cc1 | . | . | / | . | .
Brc1ccc2nc(C3CCCCC3)c(CC3CCCCC3)n2c1 | / | / | / | . | /
O=C1CSC(c2cn(-c3ccccc3)nc2-c2ccc3c(c2)OCCO3)N1CCN1CCOCC1 (centres undefined) | . | . | . | . | 55
CC(=O)c1ccc(N2CCN(S(=O)(=O)c3ccc4ccccc4c3)CC2)cc1 | / | / | / | . | /
CN(C)c1ccc(/C=N/N=C2/NC(=O)/C(=C/c3ccc([N+](=O)[O-])cc3)S2)cc1 | 54 | 35 | . | 87 | /
CCOc1ccc(N2CC(C(=O)NNC(=O)c3ccc(Br)cc3)CC2=O)cc1 (centres undefined) | / | / | / | . | .
O=C(/C=C/c1ccco1)Oc1cc(Br)cc(/C=N/NC(=O)c2ccccc2O)c1 | 52 | . | . | . | .
CC1CC(O)C2C3(C)CCCC2(COC3=O)C12CCC1(CCOC1=O)O2 (centres undefined) | / | / | / | . | /
Cc1nc(N)nc(N)c1CCCc1ccc(Cl)c(Cl)c1 | / | / | / | 73 | .
CN(C)C(=O)CNc1ccn2nc(-c3cccc(Cl)c3)cc2n1 | / | / | / | . | /
Cc1cc(C(=O)Cn2nc(C(=O)O)c3ccccc3c2=O)c(C)n1-c1ccc(F)cc1 | 57 | . | . | . | .
O=C(O)c1ccccc1N/N=C\c1ccnc2ccccc12 | . | . | . | 65 | .
Oc1ccc(/C=N/NC(=S)Nc2cccnc2)cc1O | . | . | . | . | .
O=[N+]([O-])c1cc(S(=O)(=O)C(F)(F)F)ccc1Sc1nc2ccccc2[nH]1 | . | . | . | 86 | .
COc1ccc2nc(/N=C\N(C)C)sc2c1 | . | . | . | . | .
COc1ccc(C(=O)Nc2nnc(SCC(=O)NC3CCCC3)s2)c(OC)c1 | / | / | / | 72 | .
SMILES | PPC-1+TRAIL kill | STAT1 blocker | STAT3 blocker | TRAIL sens C8 | Platelet DG rel
CCN(CC)C(=O)C1=C(C)N(Cc2ccc(C(C)(C)C)cc2)C(=O)C(CC(=O)NC2CC2)C1 (centres undefined) | / | / | / | . | /
O=C(Nc1ccccc1C(=O)O)c1ccc(NC(=O)C2CC2)cc1 | / | / | / | 65 | .
COc1ccccc1-c1nnc(-c2ccc(C)cc2)o1 | / | / | / | 53 | .
O=C(CSc1nnc(NC(=O)c2ccccc2F)s1)Nc1ccccc1F | . | . | . | 58 | .
CCc1nc2ccc(C(=O)NCCOc3ccc(OC)cc3)cn2c1N(CC)Cc1ccc(OC)c(OC)c1 | / | / | / | . | /
CCC(C)NC(=O)c1cc2c(=O)n(CC)c3ccccc3c2s1 (centres undefined) | / | / | / | . | .
CCS(=O)(=O)c1ncc(Cl)c(C(=O)Nc2ccc(S(=O)(=O)N(C)c3ccccc3)cc2)n1 | / | / | / | 98 | .
CCOC(=O)C1CCCN(C(=O)c2[nH]c(C(F)(F)F)nc2-c2ccccc2)C1 (centres undefined) | / | / | / | . | /
c1ccc2nc(-c3nc4ccccc4o3)ccc2c1 | . | 38 | 80 | 76 | ?
COc1cc(OC)c(-c2nc3ccccc3s2)cc1OC | . | . | . | . | .
C#Cc1cccc(Nc2nc(NCc3ccccc3)nc3ccsc23)c1 | / | / | / | . | /
O=C(Nc1cccc(OC(F)(F)F)c1)C1Cc2c(-c3cccc(F)c3)ccnc2O1 (centres undefined) | / | / | / | . | /
CCN(CC)c1ccc(C(=O)OCc2cc(=O)oc3cc(O)ccc23)cc1 | . | . | . | 50 | .
CCc1ccccc1NC(=O)CN1CCN(CC(=O)NCc2ccc(Cl)cc2)CC1 | / | / | / | . | /
CCOC(=O)[C@]12CCC=C1N(Cc1ccc3c(c1)OCO3)C(=O)[C@H](CC(=O)N1CCN(C(=O)c3ccco3)CC1)C2 | / | / | / | . | /
O=C(CN1CCCCC1)NC(=O)NC1CCCC1 | . | . | . | . | .
O=C(C1=C(O)C(=O)N(CCN2CCOCC2)C1c1cccc(F)c1)c1cc2ccccc2o1 (centres undefined) | / | / | / | . | .
O=C(NC1CCN(S(=O)(=O)c2cccc([N+](=O)[O-])c2)CC1)C1CCCCC1 | / | / | / | . | .
Cc1ccc(-c2nn(CC(=O)NCc3cc(-c4nn(C)c(=O)c5ccccc45)ccc3C)c(=O)c3ccccc23)cc1 | . | . | . | 62 | .
CCN(CC)S(=O)(=O)c1cc(NC(=O)Cn2ncc(Cl)c(Cl)c2=O)ccc1C | . | / | / | 62 | .
Cc1ccc(O)c(-c2cc(-c3ccc(F)cc3)no2)c1 | / | / | / | 69 | .
CC(=O)c1ccsc1-c1c(C)cc2oc(=O)cc(-c3ccccc3)c2c1C | / | / | / | . | /
Cc1cc2nc(-c3ccco3)c(Cc3ccccc3C(F)(F)F)n2c(C)c1Br | / | / | / | . | /
CCSc1ccc(-c2cc(NC=O)c3ncc(-c4cccc(C(=O)NCCN(C)C)c4)n3c2)cc1 | / | / | / | 79 | /
O=C1c2ccccc2NC(c2ccc3c(c2)OCO3)N1O (centres undefined) | . | . | . | . | .
O=C(Cn1ncc(Cl)c(Cl)c1=O)NC(=O)NC1CCCCC1 | / | / | / | 93 | /
Cc1cc(C)n(-c2nc(N(c3ccccc3)c3ccccc3)nc(-n3nc(C)cc3C)n2)n1 | . | . | . | 76 | .

Bioassay records as filed in PubChem BioAssay.
